# Screening results (PubChem BioAssay)
# TRHR ag – qHTS for Small Molecule Agonists and Allosteric Enhancers of Human TRH Receptor: Primary Screen for Agonists | Thyrotropin-releasing hormone receptor (Homo sapiens), P34981 | TRHR cells, calcium flux fluo-8, FDSS agonist mode | activation, % at 2 µM | 0.18% of 360,000 active | AID 493084, 2011; further: 0% is about no effect
#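 TRHR-expressing cells, plated overnight in medium with 10% serum, were loaded with fluo-8 calcium dye at room temperature. After a 10 s baseline, library compound was pin-added and calcium release was recorded kinetically (ex 480/em 530) as agonist response.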
# D1 PAM – Potentiators of Human D1 Dopamine Receptor: qHTS; D(1A) dopamine receptor (Homo sapiens), P21728; HEK293 TREx D1 cells, calcium flux, dopamine EC20 potentiation; potentiation, % at 10 µM; 0.036% of 360,000 active; in the data active means potentiation above about 30%; further: 0% is about no effect
# Target sequence (P21728 whole entry, looked up): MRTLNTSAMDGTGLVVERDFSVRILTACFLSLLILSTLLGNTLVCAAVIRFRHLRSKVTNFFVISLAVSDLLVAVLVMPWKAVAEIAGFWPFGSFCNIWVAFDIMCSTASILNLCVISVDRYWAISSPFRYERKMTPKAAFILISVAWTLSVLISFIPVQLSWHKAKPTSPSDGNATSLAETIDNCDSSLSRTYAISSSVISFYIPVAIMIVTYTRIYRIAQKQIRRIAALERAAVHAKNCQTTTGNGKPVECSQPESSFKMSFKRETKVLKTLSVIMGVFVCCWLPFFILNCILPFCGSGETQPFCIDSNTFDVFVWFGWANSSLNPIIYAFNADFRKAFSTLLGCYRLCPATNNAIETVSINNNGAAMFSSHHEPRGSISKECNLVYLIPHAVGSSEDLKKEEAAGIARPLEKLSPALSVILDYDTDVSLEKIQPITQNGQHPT
# D1 agonist – Allosteric Agonists of the Human D1 Dopamine Receptor: qHTS; D(1A) dopamine receptor (Homo sapiens), P21728; 1% of 360,000 active; AID 504660, 2011; activation, % at 2 µM; HEK293 T-REx D1 cells, calcium flux, agonist mode; further: 0% is about no effect
#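 Inducible HEK293 T-REx D1 cells, force-coupled to calcium signalling, were plated at 4000 cells/well with tetracycline and held overnight at 30 C. After no-wash calcium dye loading, compound-evoked calcium rise over 180 s flagged agonists.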
# D1 antagonist – Antagonist of Human D 1 Dopamine Receptor: qHTS. 3.2% of 360,000 active. activity change, negative = inhibition, % at 10 µM. HEK293 TREx D1 cells, calcium flux, dopamine EC80; stronger effect = lower value; in the data active means activity change below about -30%; further: on the % scale 0 is the no-effect control and ±100 the full control effect
#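 Cells carrying a force-coupled, tetracycline-inducible human D1 receptor report calcium flux. Each well gets a 10 s baseline, compound with 180 s monitoring, then an EC80 dopamine stimulus with a second 180 s kinetic read.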
# TRHR enhancer – qHTS for Small Molecule Agonists and Allosteric Enhancers of Human TRH Receptor: Primary Screen for Enhancers. Thyrotropin-releasing hormone receptor (Homo sapiens), P34981. TRHR cells, fluo-8 calcium fluorescence, EC20 TRH enhancement. enhancement, % at 2 µM. 0.66% of 360,000 active. AID 493056, 2011; in the data active means enhancement above about 30%; further: 0% is about no effect
#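 Enhancer read-out: after compound pinning and an initial kinetic agonist-mode read, an EC20 of TRH (10 nM final) was injected and fluo-8 calcium signal (Ex 480/Em 530) followed at 1 s/cycle for 100 cycles in TRHR-expressing cells.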
# The depositor's hits bear a star; / = not tested or not shown. Rows were chosen to be rich in hits. Some 4.6% of all compounds tested hit in one or more screens of this group. Unless noted, no stated cut-off is given here; in the data, active means activation above about 30%; inactive means the rest.
SMILES,TRHR ag,D1 PAM,D1 agonist,D1 antagonist,TRHR enhancer
COc1ccc(NS(=O)(=O)c2ccc(C)c(NC(=O)CNC(=O)c3ccco3)c2)cc1,0,3,1,32,5
Cc1ccc(-n2nc(CO)c(C(=O)NCCc3ccccc3)n2)cc1C,1,3,13,0,-3
CCOC(=O)c1c(C)[nH]c(C)c1S(=O)(=O)N1CCCC(C(=O)N2CCN(c3cccc(Cl)c3)CC2)C1 (stereo unspecified),-1,-3,1,5,-1
CCN(CC)c1ccc2c(C)c(Cl)c(=O)oc2c1,0,0,0,1,3
CN1CCc2c(sc(NC(=O)c3ccc(S(=O)(=O)N4CCCCCC4)cc3)c2C(N)=O)C1,51*,4,19,15,3
c1ccc(-c2ccccc2OCCCN2CCCCCC2)cc1,1,-10,24,-43*,-1
CN1CCN(C(=O)CCN2C(=O)c3ccccc3C2=O)CC1,2,8,1,3,5
Cc1noc(C)c1COc1ccc(C(=O)NCC(c2c(F)cccc2Cl)N(C)C)cc1 (stereo unspecified),0,-2,4,9,-3
Cc1c(NC(=O)Nc2cccc(C(F)(F)F)c2)sc2nc3n(c(=O)c12)CCC(C)CC3 (stereo unspecified),0,-5,0,-10,-3
COc1cccc(Nc2c3c(nc4nncn24)CCC3)c1,-1,2,-1,-7,2
Cc1nc(N2CCc3ccccc3C2)[nH]c(=O)c1Cc1ccccc1,-2,-6,3,-44*,1
O=C(COc1cc(Cl)c(Cl)cc1Cl)Nc1cccc(O)c1,-1,1,3,-22,-5
COCC(C)Nc1ncnc2c1cnn2-c1cccc(Cl)c1 (stereo unspecified),-1,-3,13,-9,-2
COc1cc(C(=O)Nc2ccc3c(c2)CCCN3C(=O)c2ccco2)c([N+](=O)[O-])cc1OC,-1,-5,1,-23,-2
Cc1onc(-c2ccccc2)c1C(=O)NNC(=O)c1ccccc1,0,-6,1,4,-1
O=C(NCC1CCCO1)c1ccc(S(=O)(=O)Nc2ccccc2F)cc1 (stereo unspecified),0,-4,3,-38*,-7
Cc1ccc(C)c(Cn2cnc3ccccc3c2=O)c1,-1,0,0,-4,5
CNC(=S)SCCOc1ccc(C)cc1,0,-7,2,-91*,2
CC1=C(C(=O)Nc2cccc(C(F)(F)F)c2)C2(CCCCCC2)OC1=O,-1,-4,32*,-27,6
CNC(=O)c1c(NC(=O)c2ccc(S(=O)(=O)N3CC(C)OC(C)C3)cc2)sc2c1CCN(C(C)C)C2 (stereo unspecified),2,-5,6,13,5
O=C1CCCc2ccccc2N1Cc1c(Cl)cccc1Cl,0,6,2,39,-4
CC1CCN(c2nc(-c3ccccc3)c(C#N)c(=O)[nH]2)CC1,1,-8,1,-39*,0
O=S(=O)(c1ccc(C(F)(F)F)cc1)N1CCN(CCOc2ccccc2)CC1,1,-4,18,-39*,2
CCOC(=O)c1sc(NC(=O)Nc2cccc(Cl)c2)cc1C,1,-15,9,-46*,-5
CCc1ccccc1OCCCCN1CCCCC1,1,-10,4,-56*,-1
SMILES,TRHR ag,D1 PAM,D1 agonist,D1 antagonist,TRHR enhancer
COC(=O)c1ccc(OC(=O)CN2C(=O)c3ccccc3C2=O)cc1,1,-3,6,-34*,-2
COc1ccc(Br)cc1CN1CCN(Cc2c[nH]c3ccccc23)CC1,3,-18,38*,-15,1
CCC(=O)Nc1ccc(S(=O)(=O)N2CCc3ccccc32)cc1,0,-8,8,-41*,7
O=C(NCc1ccccc1F)C1CCCN(c2cnccn2)C1 (stereo unspecified),-1,0,2,-35*,2
COc1ccc(-n2nc3ccc(NC(=O)c4cccc(OCCC(C)C)c4)cc3n2)cc1,2,1,2,10,36*
CCOc1ccc(/C=N/OCC(=O)NC(c2ccccc2)c2ccccc2)cc1,0,3,33*,6,6
COc1cccc(C(=O)Nc2cccc(OCc3cc(=O)n4c5c(sc4n3)CCCC5)c2)c1,0,1,5,-7,4
O=C(CCNC(=O)c1ccco1)Nc1ccc(OC(F)F)c(Cl)c1,0,-8,2,-31*,-6
O=C(NCCCl)c1ccc(OCc2ccccc2)cc1Cl,1,-5,57*,-10,-1
Cc1ccc(NC(=O)CSc2nc3ccccc3c3nc(CCn4c(C)nc5ccccc54)nn23)cc1F,0,-3,0,0,6
CCC1CN(C(=O)Nc2cc(Cl)ccc2C(=O)OC)c2ccccc2S1 (stereo unspecified),0,0,0,17,23
O=C(c1ccccc1)c1ccc2c(c1)OCCCO2,-1,-3,1,-40*,-7
N#CC(C#N)=C(Nc1ccc(F)cc1)SCc1cccc(F)c1,4,-12,34*,-44*,-7
NC(=O)c1ccsc1NC(=O)COC(=O)Cc1c[nH]c2ccccc12,0,-10,14,-34*,3
Cc1cc(/C=C(/C#N)c2nc3ccccc3[nH]2)c(C)n1-c1ccccc1C(=O)O,1,-3,7,3,0
O=C(CCS(=O)(=O)c1cccc2nonc12)N1CCOCC1,0,-1,1,27,-3
Cc1nc2ccc(NC(=O)COc3ccccc3)cc2s1,-1,3,1,-9,3
CC(C)Oc1ccc(C(=O)N(Cc2ccco2)c2ccccn2)cc1,0,0,4,-1,-2
COc1ccc(CNC(=O)c2ccc3c(c2)N(Cc2c(F)cccc2Cl)C(=O)CS3)cc1,1,-1,13,-11,-6
Cc1cccc(OCCCC(=O)Nc2ccc(N(C)C)cc2)c1,-1,-3,6,-2,3
O=C(NCCc1csc(-c2ccc(C(F)(F)F)cc2)n1)c1ccc(F)c(F)c1,0,-6,3,-9,-4
